Test results taken from PubChem BioAssay (NCATS).
Values without a mark were called inactive. Results filed as inconclusive are left out. A call without a number means that no potency is given here. Calls of active or inactive are those of the source. Unless noted, the call rests on the fitted dose curve; in most records, active means well fitted curve in the direction sought with a large enough effect; inconclusive means small, poorly fitted or top-dose-only effect, or another doubt; inactive means no such curve, though single readings can be large; an effect the other way counts as inactive or inconclusive.

Key:
[1] = target: Mitogen-activated protein kinase 10 (Mus musculus) (UniProt Q61831); experiment: JNK3 AlphaScreen Assay (AID 530; active means well fitted curve in either direction with a large enough effect, not every such curve was filed as active;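 further: kinase came from lysate of stimulated human HepG2 cells; signal reports phosphorylation of biotinylated GST-cJun 1-79 at Ser73 with 10 µM ATP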)
In short: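 JNK3 came from HepG2 lysates pre-activated with IL-1beta and TNF-alpha and phosphorylated biotinylated GST-cJun (1-79) at 10 uM ATP, pH 7.6, room temperature. Compounds were titrated. AlphaScreen signal used anti-phospho-cJun (Ser73) antibody.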

[2] = Cell Viability - NIH 3T3 (AID 541); conditions: NIH 3T3 cell viability, qHTS; activity change, negative = cytotoxicity: at 92.2 µM (top of the series);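 further: cells exposed to compound for 40 hours; nearly all actives have a fitted effect of over 25% in size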
In short: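 NIH 3T3 mouse embryo fibroblasts (1000 cells/well) were plated in complete medium and treated with compound for 40 hr at 37 °C. Viability was read as intracellular ATP by CellTiter-Glo luminescence; AC50 values came from Hill-equation fits of concentration-response data.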

[3] = Cell Viability - Mesenchymal (AID 546);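 further: cells exposed to compound for 40 hours before reading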
In short: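 Normal human renal glomerulus-derived kidney mesenchymal cells, 1000 per well in complete medium, were treated with compounds for 40 hr at 37 °C. Viability was read as intracellular ATP by CellTiter-Glo luminescence; AC50 values came from Hill-equation fits of qHTS concentration-response data.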

[4] = Cellular Toxicity (caspase-3) MRC-5 (AID 659)
In short: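 Luminescence from caspase-cleaved aminoluciferin substrate (Caspase-Glo 3/7, 1 hr RT) reports caspase 3/7 activity in MRC-5 lung fibroblasts after 16 hr compound exposure. Normalized to DMSO basal and 10 uM staurosporine as 100%; AC50 from Hill fits.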

[5] = Cellular Toxicity (caspase-3) Hek293 (AID 664); conditions: HEK293 caspase-3 activation, DMSO = 0%, 100 µM tamoxifen = 100%; at 92.2 µM (top of the series);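 further: cells exposed to compound for 16 h at 37 °C before readout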
In short: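 HEK293 cells were exposed to compounds in complete medium for 16 hr at 37 °C, then caspase-3/7 activity was read by Caspase-Glo 3/7 luminescence after 20 min at room temperature. Data normalized to DMSO and 100 uM tamoxifen; AC50 from Hill fits.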

[6] = target: Cytochrome P450 3A4 (Homo sapiens) (UniProt P08684); experiment: qHTS Assay for Inhibitors and Substrates of Cytochrome P450 3A4 (AID 884); further: nearly all actives have a fitted effect of over 50% in size; further: potency means the concentration at half of the fitted maximal effect
In short: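 20 nM human CYP3A4 with 25 uM Luciferin-PPXE (at KM) in 200 mM KPO4, preincubated 10 min with compound; NADPH regeneration started a 60 min RT reaction. Luciferin detected by luminescence, normalized to 57 uM ketoconazole as full inhibition.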

[7] = MultiTox-Fluor Cytotoxicity Assay - LYMP1-002 - Live Cells (AID 955)
In short: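 Human lymphoblastoid LYMP1-002 cells, 2500/well in complete medium, rested 5 hr at 37 C, then exposed to compounds for 16 hr at 37 C. Live-cell protease cleavage of GF-AFC read by fluorescence (Ex/Em 405/510) after 60 min at room temperature; AC50 from Hill fits.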

[8] = MultiTox-Fluor Cytotoxicity Assay - LYMP1-002 - Dead Cells (AID 960); further: nearly all actives have a fitted effect of over 60% in size
In short: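 Human lymphoblastoid cells (LYMP1-002), 2500/well in complete medium, were exposed to compounds for 16 hr at 37 C. Dead-cell protease activity was read as bis-AAF-R110 fluorescence (Ex/Em 485/520), normalized to DMSO and 15 uM tetraoctylammonium bromide; AC50 from Hill fits.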

[9] = Cell Viability - LYMP2-017 (AID 972); further: nearly all actives have a fitted effect of over 55% in size
In short: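 Human lymphoblastoid cells (2500/well) were seeded in complete medium, held 5 hr at 37 C, then exposed to compounds for 24 hr at 37 C. Intracellular ATP was read by CellTiter-Glo luminescence after 30 min at room temperature, with AC50 values from Hill-equation fits.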

[10] = Cell Viability - LYMP2-021 (AID 974);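 further: compound exposure lasts 24 hours at 37 °C; nearly all actives have a fitted effect of over 55% in size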
In short: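 Human lymphoblastoid cells (2500/well) were preincubated 5 hr at 37 C, then exposed to compounds for 24 hr at 37 C in complete medium. Intracellular ATP was read by CellTiter-Glo luminescence; AC50 came from Hill-equation fits of concentration-response data.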

[11] = Cell Viability - LYMP2-016 (AID 984); further: nearly all actives have a fitted effect of over 55% in size
In short: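 Acute toxicity in a Coriell human lymphoblastoid line is scored as loss of intracellular ATP over 24 h of treatment in complete medium. CellTiter-Glo signal is fitted across concentrations with the Hill equation to give AC50.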

[12] = Cell Viability - LYMP1-002 - Assay at 24 hr (AID 993)
In short: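 Human lymphoblastoid LYMP1-002 cells, 2500/well in complete medium, were treated with compounds for 24 h at 37 C; intracellular ATP was read by CellTiter-Glo luminescence. AC50 values came from Hill-equation fits of qHTS concentration-response data.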

[13] = target: Vitamin D3 receptor (Homo sapiens) (UniProt P11473); experiment: qHTS assay for small molecule agonists of vitamin D receptor signaling (AID 588543; calls by dose curve)
In short: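 qHTS in agonist mode: compound titrations stimulate a VDR-driven β-lactamase reporter in HEK293T cells over 16 h at 37 °C. Response normalized to 50 nM 1α,25-dihydroxyvitamin D3 = 100%, DMSO = 0%; Hill fitting gives EC50 and maximal response.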

[14] = qHTS assay for small molecule disruptors of the mitochondrial membrane potential - 5 hr assay (AID 651755; calls by dose curve; further: nearly all actives have a fitted effect of over 40% in size; further: potency means the concentration at half of the fitted maximal effect)
In short: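 HepG2 cells, attached overnight at 37C, were exposed to compound or DMSO for 5 hr at 37C, 5% CO2. Mito-MPS dye was then added for 30 min, and fluorescence read at 490/535 nm (monomers) and 540/590 nm (aggregates).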

[15] = target: Tumor necrosis factor (Homo sapiens) (UniProt P01375); experiment: qHTS assay to identify small molecules that stimulate Tumor Necrosis Factor-alpha (TNF-alpha) secretion (AID 651757; active means well fitted curve in the direction sought with a large enough effect in the signal ratio; the % refers to the signal ratio)
In short: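 THP-1 cells were exposed to compounds for 17 hrs at 37 C, after which secreted TNF-alpha was measured by homogeneous HTRF (TR-FRET) using cryptate- and XL665-labeled anti-TNF-alpha antibodies, read after 3 hr at room temperature.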

[16] = qHTS assay for small molecule agonists of the antioxidant response element (ARE) signaling pathway measured by Nrf2-dependant transcriptional activity - cell viability counter screen (AID 720653; active means well fitted curve in the direction sought with a large enough effect in the repeat runs; an effect the other way counts as inactive or inconclusive); conditions: ARE-bla HepG2 viability, CellTiter-Glo ATP luminescence, 16 h; stronger effect = lower value
In short: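 ARE-bla HepG2 cells (2,000/well) rested 5 hrs at 37C/5% CO2, then exposed to compounds in DMSO for 16 hrs. Viability was read in the same wells as intracellular ATP by luminescence, 30 min at room temperature after reagent addition.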

[17] = target: Nuclear receptor subfamily 1 group I member 2 (Rattus norvegicus) (UniProt Q9R1A7); experiment: qHTS assay for small molecule activators of the rat pregnane X receptor (rPXR) signaling pathway (AID 651751; call rule not given here); conditions: rPXR reporter cells, luciferase (One-Glo), 24 h
[18] = qHTS assay for small molecule activators of the human pregnane X receptor (PXR) signaling pathway (AID 720659; call rule not given here)
[19] = target: Nuclear receptor ROR-gamma (Homo sapiens) (UniProt P51449); experiment: qHTS assay for small molecule antagonists of the retinoid-related orphan receptor gamma (ROR-gamma) signaling pathway (AID 651802); further: nearly all actives have a fitted effect of over 60% in size
In short: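 CHO cells carrying TET-inducible ROR-gamma and an ROR response element–luciferase reporter were exposed to compound, then induced with doxycycline. After 16hr at 37C, luminescence was read; lower signal indicates antagonism.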

[20] = Cell Viability - LYMP2-003 (AID 965);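 further: cells exposed to compounds for 24 h before reading; nearly all actives have a fitted effect of over 50% in size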
In short: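 Acute cytotoxicity is scored as a concentration-dependent drop in intracellular ATP, measured by luciferase luminescence in human lymphoblastoid cells treated for 24 hours at 37 C. AC50 values derive from Hill-equation modelling.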

Tumor necrosis factor (Homo sapiens), sequence (P01375 whole entry, looked up): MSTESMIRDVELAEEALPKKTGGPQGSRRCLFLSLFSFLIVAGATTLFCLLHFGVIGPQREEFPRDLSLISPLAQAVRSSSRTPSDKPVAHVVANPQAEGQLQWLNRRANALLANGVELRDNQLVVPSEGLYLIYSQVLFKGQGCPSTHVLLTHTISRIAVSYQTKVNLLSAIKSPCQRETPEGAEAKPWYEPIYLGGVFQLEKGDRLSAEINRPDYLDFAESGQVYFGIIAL
Vitamin D3 receptor (Homo sapiens), sequence (P11473 whole entry, looked up): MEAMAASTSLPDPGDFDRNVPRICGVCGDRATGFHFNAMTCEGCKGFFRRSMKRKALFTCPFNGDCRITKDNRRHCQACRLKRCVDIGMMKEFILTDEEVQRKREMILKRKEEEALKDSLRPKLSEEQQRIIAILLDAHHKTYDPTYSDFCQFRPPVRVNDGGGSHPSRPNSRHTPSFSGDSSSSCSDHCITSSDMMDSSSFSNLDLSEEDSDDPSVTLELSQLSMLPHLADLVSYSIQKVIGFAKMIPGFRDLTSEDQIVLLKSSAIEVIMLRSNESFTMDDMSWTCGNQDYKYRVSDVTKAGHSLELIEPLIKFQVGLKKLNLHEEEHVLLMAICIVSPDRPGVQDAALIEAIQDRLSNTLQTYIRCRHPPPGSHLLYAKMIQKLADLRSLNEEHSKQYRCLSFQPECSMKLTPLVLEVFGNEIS
Nuclear receptor ROR-gamma (Homo sapiens), sequence (P51449 whole entry, looked up): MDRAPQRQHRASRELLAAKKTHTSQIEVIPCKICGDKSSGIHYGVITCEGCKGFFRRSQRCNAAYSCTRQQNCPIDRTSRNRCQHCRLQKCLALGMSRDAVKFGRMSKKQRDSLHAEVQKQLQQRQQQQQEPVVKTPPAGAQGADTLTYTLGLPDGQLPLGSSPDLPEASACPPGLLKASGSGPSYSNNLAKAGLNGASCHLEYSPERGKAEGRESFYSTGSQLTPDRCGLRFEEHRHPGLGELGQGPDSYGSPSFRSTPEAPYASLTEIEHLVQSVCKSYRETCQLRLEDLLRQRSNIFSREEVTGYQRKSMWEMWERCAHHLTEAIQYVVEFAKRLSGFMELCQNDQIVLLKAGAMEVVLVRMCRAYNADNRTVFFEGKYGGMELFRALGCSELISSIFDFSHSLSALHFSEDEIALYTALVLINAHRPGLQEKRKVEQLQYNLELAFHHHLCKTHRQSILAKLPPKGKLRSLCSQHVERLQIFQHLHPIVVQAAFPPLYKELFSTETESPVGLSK
Nuclear receptor subfamily 1 group I member 2 (Rattus norvegicus), sequence (Q9R1A7 whole entry, looked up): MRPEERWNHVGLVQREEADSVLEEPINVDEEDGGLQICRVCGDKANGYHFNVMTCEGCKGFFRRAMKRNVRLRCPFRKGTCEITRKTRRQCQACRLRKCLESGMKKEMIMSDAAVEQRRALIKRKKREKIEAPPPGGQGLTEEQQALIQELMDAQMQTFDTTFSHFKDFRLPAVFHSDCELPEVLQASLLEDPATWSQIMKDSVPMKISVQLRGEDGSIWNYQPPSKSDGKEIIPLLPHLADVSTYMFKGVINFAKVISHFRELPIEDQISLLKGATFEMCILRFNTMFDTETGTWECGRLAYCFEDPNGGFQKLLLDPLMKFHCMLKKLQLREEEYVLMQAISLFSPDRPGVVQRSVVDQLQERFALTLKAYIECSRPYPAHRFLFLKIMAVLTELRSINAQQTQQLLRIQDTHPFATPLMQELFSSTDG
Cytochrome P450 3A4 (Homo sapiens), sequence (P08684 whole entry, looked up): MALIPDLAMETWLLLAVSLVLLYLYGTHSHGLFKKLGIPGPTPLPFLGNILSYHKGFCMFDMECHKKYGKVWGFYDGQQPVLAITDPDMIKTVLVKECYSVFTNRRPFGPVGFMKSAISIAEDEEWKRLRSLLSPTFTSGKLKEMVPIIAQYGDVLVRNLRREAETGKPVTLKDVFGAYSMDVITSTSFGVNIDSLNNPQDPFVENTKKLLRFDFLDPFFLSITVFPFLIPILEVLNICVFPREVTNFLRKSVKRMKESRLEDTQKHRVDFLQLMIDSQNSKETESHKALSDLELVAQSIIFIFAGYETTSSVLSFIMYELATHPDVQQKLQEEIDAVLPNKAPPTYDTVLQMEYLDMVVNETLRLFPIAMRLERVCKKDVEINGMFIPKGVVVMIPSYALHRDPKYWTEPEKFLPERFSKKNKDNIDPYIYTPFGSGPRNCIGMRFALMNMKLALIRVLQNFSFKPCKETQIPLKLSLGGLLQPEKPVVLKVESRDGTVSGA

Compound	Potency [1]	Potency [2]	Potency [3]	outcome [4]	caspase-3 activation [5]	Potency [6]	outcome [7]	Potency [8]	Potency [9]	Potency [10]	Potency [11]	Potency [12]	outcome [13]	Potency [14]	outcome [15]	max response [16] [%]	max response [17] [%]	outcome [18]	Potency [19]	Potency [20]
[O-][Cl+2]([O-])O	inactive	inactive	inactive	inactive	-0.13%	inactive	inactive	inactive	inactive	inactive	inactive	inactive	inactive	inactive	inactive	27.9	2.81	inactive		
CC(=O)NNc1ccccc1	inactive	inactive	inactive	inactive	-1.37%		inactive		inactive		inactive	inactive	inactive	inactive	inactive	1.56	-6.67	inactive	inactive	
ClCc1ccccc1	inactive	inactive	inactive		1.06%	inactive		inactive	inactive	inactive	inactive		inactive	inactive	inactive	16.1	-2.08	inactive	inactive	
ClC(Cl)c1ccccc1	inactive	inactive	inactive	inactive	0.485%	inactive	inactive	inactive	inactive	inactive	inactive	inactive	inactive	inactive	inactive	-0.372	3.54	inactive	inactive	inactive
Cc1ccc(N)cc1Cl	inactive	inactive	inactive	inactive				inactive	inactive		inactive	inactive	inactive	inactive	inactive	7.4		inactive		inactive
Clc1ccccc1	inactive	inactive	inactive	inactive	0.224%	inactive	inactive	inactive	inactive	inactive	inactive		inactive	inactive	inactive	-18.9	-2.96	inactive	inactive	inactive
CC(C)CC(C)N (configuration not stated)	inactive	inactive	inactive	inactive	1.99%	inactive	inactive	inactive	inactive		inactive	inactive		inactive	inactive		0.275	inactive	inactive	inactive
CCCCCc1cc(O)cc(O)c1	inactive	inactive	inactive	inactive	1.25%	12.6 µM (active)	inactive		inactive		inactive	inactive	inactive	37.6 µM (active)	inactive	8.35	-1.86	inactive	inactive	inactive
Cc1ccc([N+](=O)[O-])cc1	inactive	inactive	inactive	inactive	-0.449%	inactive		inactive	inactive	inactive	inactive	inactive	inactive	inactive	inactive	-6.34	3.32	inactive	inactive	inactive
Cc1ccc2c(C)cccc2c1	inactive	inactive	inactive		-1.38%	inactive	inactive		inactive	inactive	inactive	inactive		inactive	inactive	-2.91	-3.71	inactive	inactive	inactive
Nc1ccc(-c2ccccc2)cc1	inactive	inactive	inactive	inactive	1.62%	12.6 µM (active)	inactive	inactive	inactive	inactive	inactive	inactive	inactive		inactive	5.56		inactive	inactive	inactive
N#CCc1ccccc1	inactive	inactive	inactive	inactive	-1.14%	inactive	inactive	inactive	inactive	inactive	inactive	inactive		inactive	inactive	-1.59	1.21	inactive	inactive	inactive
S=c1[nH]c2ccccc2[nH]1	inactive	inactive	inactive		0.513%	10 µM (active)	inactive	inactive	inactive		inactive	inactive		inactive		2.67	-7.5	inactive		
Nc1cccc2ccccc12	inactive	inactive	inactive	inactive	156% (active)		inactive	inactive			inactive	inactive		inactive	inactive	-19.6			inactive	inactive
CCCCCCCCCCCCCl	inactive	inactive	inactive	inactive	2.31%	inactive	inactive	inactive		inactive	inactive	inactive	inactive	inactive	inactive	-2.45	3.36	inactive		inactive
